Inconclusive results are not listed. Calls of active or inactive are those of the source. Rule for the calls: active = hit-call score of the fitted dose curve at least 0.9, where 1 is the maximum; inconclusive = response in the unintended direction; inactive = score below 0.9.
Tests used:
[1] = ATG_XTT_Cytotoxicity: Cytotoxicity Assessment in the Attagene TRANS-FACTORIAL HepG2 Assay (AID 2283584);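 for AC50: cells exposed to compound for 24 h before reading; active means loss of viability signal versus DMSO baseline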
Method in brief: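 HepG2 human liver cells, transiently transfected with multiple GAL4-UAS reporter units, were dosed and read at 24 h by XTT as cell number. Loss of signal was fitted relative to DMSO negative control baseline.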

[2] = TOX21_p53_BLA_p2_viability: Viability Assessment in the Tox21 HCT-116 p53 Agonism Beta-lactamase Assay, Phase 2 (AID 2283591);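 note: compound exposure lasted 16 h at 37 °C; actives lower the ATP signal meaning cytotoxicity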
Method in brief: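 Cytotoxicity readout: CellTiter-Glo ATP luminescence, 30 min at room temperature, after the beta-lactamase read. Cells were HCT116 exposed 16 h at 37C to compounds pin-transferred at 217-fold dilution from DMSO stocks.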

BrCCCCBr
outcome [1]: inactive
outcome [2]: inactive

CN(C)[C@@H]1C(=O)C(C(N)=O)=C(O)[C@@]2(O)C(=O)C3=C(O)c4c(O)ccc(Cl)c4[C@@](C)(O)[C@H]3C[C@@H]12
outcome [1]: inactive
outcome [2]: inactive

O=C(CCl)NCO
outcome [1]: inactive
outcome [2]: inactive

Brc1ccc(Br)cc1
outcome [1]: inactive
outcome [2]: inactive

CCOP(=S)(OCC)O/N=C(\C#N)c1ccccc1
outcome [1]: inactive
outcome [2]: inactive

CNC(=O)O/N=C/C(C)(C)S(C)(=O)=O
outcome [1]: inactive
outcome [2]: inactive

CCN(CC)C(=O)C(Cl)=C(C)OP(=O)(OC)OC
outcome [1]: inactive
outcome [2]: inactive

CC1(C)[C@H](/C=C2\CCSC2=O)[C@@H]1C(=O)OCc1coc(Cc2ccccc2)c1
outcome [1]: inactive
outcome [2]: inactive

CCOc1cc(C=O)ccc1O
outcome [1]: inactive
outcome [2]: inactive

O=S1OC[C@@H]2[C@H](CO1)[C@]1(Cl)C(Cl)=C(Cl)[C@@]2(Cl)C1(Cl)Cl (some centres undefined)
outcome [1]: inactive
AC50 [2]: 67100 nM (active)

CCC(C)(C#N)N=NC(C)(C#N)CC (centres undefined)
outcome [1]: inactive
outcome [2]: inactive

O=C(Cl)OCCOCCOC(=O)Cl
outcome [1]: inactive
outcome [2]: inactive

O=S(=O)(c1ccc(Cl)cc1)c1cc(Cl)c(Cl)cc1Cl
outcome [1]: inactive
outcome [2]: inactive

CC(C)[C@@H](Nc1ccc(C(F)(F)F)cc1Cl)C(=O)OC(C#N)c1cccc(Oc2ccccc2)c1 (some centres undefined)
outcome [1]: inactive
outcome [2]: inactive

C=CC(=O)[O][Sn]([CH2]CCC)([CH2]CCC)[CH2]CCC
AC50 [1]: 1090 nM (active)
AC50 [2]: 1860 nM (active)

CCOC(=O)OC1=C(c2cc(C)ccc2C)C(=O)NC12CCC(OC)CC2 (centres undefined)
outcome [1]: inactive
outcome [2]: inactive

COC(=O)Nc1cccc(OC(=O)Nc2cccc(C)c2)c1
outcome [1]: inactive
outcome [2]: inactive

From PubChem BioAssay (EPA / NIEHS)
